Here are results for 19 compounds from PubChem BioAssay (NCI).

The nature of assay [1]: NCI Yeast Anticancer Drug Screen. Data for the rad50 strain (AID 155).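 Further: 0% = growth of vehicle-only cultures of the same strain.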 The settings on record: S. cerevisiae rad50 strain growth inhibition; at 50.0 µM; stronger effect = higher value. The gist of the method: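 Inhibition values express reduced yeast growth in compound-treated cultures relative to vehicle-treated controls.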
The nature of assay [2]: NCI Yeast Anticancer Drug Screen. Data for the mec2-1 strain (AID 157). The settings on record: S. cerevisiae mec2-1 strain, at 50.0 µM, stronger effect = higher value. The gist of the method:
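Growth inhibition is read against vehicle-treated controls after compound exposure of the mec2-1 yeast strain, which is defective in DNA damage repair or cell cycle control.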

Assay [3] can be described thus: NCI Yeast Anticancer Drug Screen. Data for the sgs1 mgt1 strain (AID 161).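 Further: 0% = growth of cultures given vehicle only.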 The note with it: S. cerevisiae sgs1 mgt1 strain, at 50.0 µM, stronger effect = higher value. The method, boiled down: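 This yeast growth screen uses a strain with defined DNA-repair lesions; compound-treated growth is compared with vehicle-treated growth.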
The nature of assay [4]: NCI Yeast Anticancer Drug Screen. Data for the cln2 rad14 strain (AID 165).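 Further: 0% = growth equal to vehicle treated cultures.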 The settings on record: S. cerevisiae cln2 rad14 strain, at 50.0 µM, stronger effect = higher value. The gist of the method: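 Growth inhibition, relative to vehicle-treated controls, is the read-out. The test organism is a yeast strain with defined genetic alterations, cln2 rad14.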
Assay [5] in a line: NCI Yeast Anticancer Drug Screen. Data for the bub3 strain (AID 167). The note with it: S. cerevisiae bub3 mutant strain, at 50.0 µM, stronger effect = higher value. The method, boiled down: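 Steps: expose the mutant yeast strain to compound; grow alongside vehicle-treated cultures; measure growth; express inhibition against the vehicle cultures.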
The nature of assay [6]: NCI Yeast Anticancer Drug Screen. Data for the mlh1 rad18 strain (AID 175). The note with it: S. cerevisiae mlh1 rad18 strain growth inhibition; at 50.0 µM; stronger effect = higher value. The method, boiled down:
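Cells of a genetically altered yeast strain, deficient in DNA damage repair, were treated with compound. Their growth was then compared with that of vehicle-treated cultures to give inhibition.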

SMILES strings stand for the structures. Compounds without any hit were thinned out: in the full panel of roughly 79,000, 15% have a hit. Values without a mark were called inactive. Calls of active or inactive are those of the source. No stated cut-off is given here; in the data, active means growth inhibition above about 70%; inactive means the rest.

As to `CN(Nc1ccnc(=O)[nH]1)c1ccccc1`, the growth inhibition is -35.9% in assay [1]; -11.2% in assay [2]; -11% in assay [3]; -23.6% in assay [4]; -2.7% in assay [5]; 8.8% in assay [6].

For the compound `CC1(C)OCC(C2OC(C)(C)OC2C(CO)Nc2ccc([N+](=O)[O-])cc2[N+](=O)[O-])O1` (centres undefined), the growth inhibition in assay [1] was 53%; in assay [2] it was 21.4%; in assay [3] it was 59.1%; in assay [4], 41.4%; in assay [5], 11.2%; in assay [6] it was 49.1%.

In the case of `O=C(OC1CCCC1)C1(O)CCCCC1`, the growth inhibition in assay [1] is 18.2%; in assay [2], 12.7%; in assay [3], 3.8%; in assay [4], 10.5%; in assay [5], -2.15%; in assay [6] it was -16.2%.

On to `CCCCCCCCSC1=NS(=O)(=O)c2ccccc21`, for which the growth inhibition was 64% in assay [1]; 28.6% in assay [2]; 44.5% in assay [3]; 31.1% in assay [4]; 49.2% in assay [5]; 31.1% in assay [6].

`COc1ccc(/C=C(\C2=NC(=O)CS2)c2nc3ccccc3[nH]2)cc1`: the growth inhibition was -0.35% in assay [1]; -4.2% in assay [2]; -20.1% in assay [3]; -3.9% in assay [4]; -20.4% in assay [5]; -24.9% in assay [6].

For the compound `COC(=O)c1cc(NC(=O)Nc2ccc(Cl)cc2[N+](=O)[O-])cc(C(=O)OC)c1`, the growth inhibition was -21.4% in assay [1]; -13.3% in assay [2]; -14.1% in assay [3]; -68.2% in assay [4]; -2.35% in assay [5]; -11.1% in assay [6].

`O=C1Cc2nc(CO)c(CO)c(CO)c2CO1`: the growth inhibition in assay [1] is -43%; in assay [2] it was -34.6%; in assay [3], -72.7%; in assay [4], -2.85%; in assay [5] it was -37%; in assay [6] it was -47%.

For `COc1ccc(Cc2ccc3[nH]c(=O)cc(C)c3c2)cc1S(=O)(=O)O`, the growth inhibition in assay [1] is 33.8%; in assay [2], -17.6%; in assay [3] it was -15.5%; in assay [4], 41.7%; in assay [5], -17.7%; in assay [6], 8.95%.

Turning to `Cc1cn(C2CC(OS(C)(=O)=O)C(COC(c3ccccc3)(c3ccccc3)c3ccccc3)O2)c(=O)[nH]c1=O` (centres undefined), the growth inhibition in assay [1] is 30.9%; in assay [2], 1.95%; in assay [3] it was 16.6%; in assay [4] it was -15.2%; in assay [5], -0.9%; in assay [6] it was 15.3%.

For the compound `CC(=O)O[C@H]1CC(C)(C)C(=C=C/C(C)=C/C=C/C=C/C=C(C)/C=C2C=C(/C=C/[C@@]34O[C@]3(C)C[C@@H](O)CC4(C)C)C(=O)O/2)[C@](C)(O)C1`, the growth inhibition was 9.55% in assay [1]; 32.5% in assay [2]; 0.9% in assay [3]; 6.2% in assay [4]; 3.6% in assay [5]; 3.95% in assay [6].

In the case of `O=C(NCCc1ccccc1)c1ccc2ccccc2n1`, the growth inhibition in assay [1] is 65.3%; in assay [2], 53.3%; in assay [3], 63.7%; in assay [4], 52.1%; in assay [5] it was 87.5% (active); in assay [6] it was 84.5% (active).

In the case of `CCOP(=O)(OCC)c1cc(NC(=O)c2cc(NC(=O)c3cc(NC(=O)Nc4cc(C(=O)Nc5cc(C(=O)Nc6cc(P(=O)(OCC)OCC)c7cccc(P(=O)(OCC)OCC)c7c6)n(C)c5)n(C)c4)cn3C)cn2C)cc2c(P(=O)(OCC)OCC)cccc12`, the growth inhibition was -5.45% in assay [1]; -1.55% in assay [2]; -16.1% in assay [3]; 19.9% in assay [4]; 2.5% in assay [5]; 10.7% in assay [6].

On to `CCOC(=O)/C(C#N)=C/c1c[nH]c2ccccc12`, for which the growth inhibition in assay [1] is 19.6%; in assay [2] it was 6.05%; in assay [3] it was 3.5%; in assay [4], 23.8%; in assay [5], 19.3%; in assay [6], 31.4%.

For `C=C1CC[N+]2(CCCC)CCCC12` (centres undefined), the growth inhibition in assay [1] was 4.85%; in assay [2] it was 29.2%; in assay [3], 16.2%; in assay [4], -4.1%; in assay [5], 41.6%; in assay [6], 1%.

Regarding `CC(=O)Oc1cccn(C)c1=O`, the growth inhibition was 18.6% in assay [1]; 19.1% in assay [2]; -6.35% in assay [3]; 24.6% in assay [4]; 32.5% in assay [5]; 21.1% in assay [6].

Regarding `CCCCN(CCCC)CCCNC(=S)Nc1ccccc1`, the growth inhibition was -3.25% in assay [1]; 24.2% in assay [2]; 38.1% in assay [3]; -7.25% in assay [4]; 3.25% in assay [5]; 36.4% in assay [6].

On to `CCOC(=O)C(CN1CCN(CC(NC=O)(C(=O)OCC)C(=O)OCC)CC1)(NC=O)C(=O)OCC`, for which the growth inhibition was -17.1% in assay [1]; -28.3% in assay [2]; -11.9% in assay [3]; -0.5% in assay [4]; 1.15% in assay [5]; -30.1% in assay [6].

Regarding `CCCCOc1ccc(/C=C/C(=O)OCC(CC)CCCC)cc1` (centres undefined), the growth inhibition in assay [1] was -10.2%; in assay [2], -6.2%; in assay [3], 12.4%; in assay [4], -63.4%; in assay [5], 12.2%; in assay [6] it was -9.05%.

For `COc1ccc(Nc2ccnc3cc(Cl)ccc23)cc1CCN`, the growth inhibition in assay [1] was 4.65%; in assay [2] it was 8.85%; in assay [3], 24%; in assay [4], 10.6%; in assay [5] it was -5.9%; in assay [6], -5.8%.
